Compound activity deposited in PubChem by several laboratories.
An excerpt weighted towards active compounds, which were near 3.3% of everything screened.
Anthrax LF inh2 = inhibitors of Bacillus anthracis lethal factor protease | 360,000 compounds, 0.12% hits | inhibition, % at 10 µM | multiplex microsphere protease cleavage assay, LF | AID 588501; further: plate controls were buffer without enzyme for full effect and enzyme alone for no effect
Target sequence (P15917 whole entry, looked up): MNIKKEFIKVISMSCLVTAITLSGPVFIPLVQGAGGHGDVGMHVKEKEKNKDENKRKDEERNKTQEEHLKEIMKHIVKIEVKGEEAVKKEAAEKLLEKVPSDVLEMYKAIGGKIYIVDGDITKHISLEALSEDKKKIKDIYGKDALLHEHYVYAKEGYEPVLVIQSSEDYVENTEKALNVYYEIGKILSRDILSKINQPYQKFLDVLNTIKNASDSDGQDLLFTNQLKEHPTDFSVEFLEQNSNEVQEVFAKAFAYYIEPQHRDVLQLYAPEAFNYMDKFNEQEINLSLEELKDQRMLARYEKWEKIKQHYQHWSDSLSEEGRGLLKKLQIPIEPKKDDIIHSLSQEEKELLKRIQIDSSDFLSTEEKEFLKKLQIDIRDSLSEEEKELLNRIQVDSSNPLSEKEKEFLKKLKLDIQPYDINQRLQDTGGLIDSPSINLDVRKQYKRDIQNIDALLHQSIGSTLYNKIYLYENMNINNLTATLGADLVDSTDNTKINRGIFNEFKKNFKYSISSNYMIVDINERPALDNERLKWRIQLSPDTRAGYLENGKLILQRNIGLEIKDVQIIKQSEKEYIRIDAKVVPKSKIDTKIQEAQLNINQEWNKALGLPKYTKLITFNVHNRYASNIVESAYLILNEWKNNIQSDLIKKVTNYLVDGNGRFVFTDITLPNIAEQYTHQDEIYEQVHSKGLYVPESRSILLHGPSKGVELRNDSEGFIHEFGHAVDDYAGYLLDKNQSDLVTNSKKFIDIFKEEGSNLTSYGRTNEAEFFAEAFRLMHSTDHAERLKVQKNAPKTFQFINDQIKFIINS
MazF activator = activators of E. coli MazEF toxin-antitoxin RNase. FAM/BHQ RNA-DNA oligo cleavage fluorescence, 5 h. activation, % at 20 µM. 350,000 compounds, 0.32% hits. AID 504720; in the data active means activation above about 50%
PriA SSB inh = K. pneumoniae PriA-SSBct interaction inhibition; 430,000 compounds, 0.6% hits; inhibition, % at 33 µM; AlphaScreen SSBct-PriA binding, biotinylated peptide; AID 1272365; in the data active means inhibition mostly above about 37%, no sharp cut-off; inactive means mostly below about 20%;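 further: plate controls were negative control peptide for no effect and reference peptide for full effect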
Bead autofluor = compound fluorescence in toxin protease inhibitor counterscreen. compound autofluorescence counterscreen, microsphere flow cytometry; active compounds read high. fluorescence intensity (test concentration not listed). 360,000 compounds, 3.1% hits; in the data active means fluorescence intensity above about 16000; inconclusive means no clear call, values can overlap the other calls
BoNT-F LC inh = blocks Botulinum neurotoxin F light chain protease; Multiplex microsphere protease cleavage assay, flow cytometry; inhibition, % at 10 µM; 360,000 compounds, 0.22% hits; in the data active means inhibition above about 35%, passing the limit was not always enough; inconclusive means no clear call, values can overlap the other calls; further: plate controls were buffer without enzyme for full effect and enzyme alone for no effect
BoNT-A LC inh2 = blocks Botulinum neurotoxin A light chain protease. multiplex microsphere protease substrate cleavage, flow cytometry. inhibition, % at 10 µM. 360,000 compounds, 0.17% hits. AID 588499; further: plate controls were buffer without enzyme for full effect and enzyme alone for no effect
* marks the source's active call; other numbers are inactive results; ! = a repeat was not active. Unless noted, no stated cut-off is given here; in the data, active means inhibition above about 30%; inconclusive means no clear call, values can overlap the other calls; inactive means below that.

How did Cn1nc(C(=O)NC2CCCCCC2)ccc1=O do in these assays?
Anthrax LF inh2: -2; MazF activator: 3; PriA SSB inh: -13; Bead autofluor: 22596*; BoNT-F LC inh: -4; BoNT-A LC inh2: inconclusive

Results for O=C(/C=C/c1ccco1)NCC(=O)NN=Cc1ccc([N+](=O)[O-])cc1 ?
PriA SSB inh: 4

What do the screens show for `O=C(COC(=O)c1ccc(O)cc1)Nc1nnc(-c2ccccc2)o1`?
PriA SSB inh: 59*

How did C=CCN1CC(c2nc3ccccc3n2Cc2ccccc2)CC1=O (configuration not stated) do in these assays?
Anthrax LF inh2: 0; MazF activator: 2; PriA SSB inh: -1; Bead autofluor: 20701*; BoNT-F LC inh: -4; BoNT-A LC inh2: inconclusive

What do the screens show for `O=C(c1ccccc1)c1c2c(cc3sc4ccccc4[n+]13)-c1cccc3cccc-2c13`?
Anthrax LF inh2: 2; MazF activator: -8; PriA SSB inh: 28; Bead autofluor: 6966; BoNT-F LC inh: -16; BoNT-A LC inh2: 73*

What do the screens show for `CCN(CC)c1ccc(NC(=S)NC(=O)C2CCC2)cc1`?
Anthrax LF inh2: -2; MazF activator: -2; PriA SSB inh: 55*; Bead autofluor: 6073; BoNT-F LC inh: 2; BoNT-A LC inh2: 1

How did Cc1nc(N2CCC(C(N)=O)CC2)c2nnn(Cc3ccccc3)c2n1 do in these assays?
Anthrax LF inh2: 4; MazF activator: 0; PriA SSB inh: -6; Bead autofluor: 21409*; BoNT-F LC inh: -2; BoNT-A LC inh2: -2

What do the screens show for `CC(C)(C)c1cc(CCC(=O)O)cc(C(C)(C)C)c1`?
PriA SSB inh: 14

What do the screens show for `CC(=O)Nc1cccc(Oc2cnc3ccccc3n2)c1`?
Anthrax LF inh2: -16; MazF activator: -4; PriA SSB inh: -22; Bead autofluor: 18766*; BoNT-F LC inh: 2; BoNT-A LC inh2: 3

Results for CCN1C=CC(=C2C(=O)c3ccccc3C2=O)C=C1 ?
Anthrax LF inh2: -5; MazF activator: -8; PriA SSB inh: -12; Bead autofluor: 17505*; BoNT-F LC inh: -9; BoNT-A LC inh2: -4

Results for CCOP(=O)(C(NC(=O)c1ccccc1)=C(Cl)Cl)c1ccccc1 (configuration not stated) ?
PriA SSB inh: -13

How did COC(=O)c1ccc(CN2CC(c3nc(-c4ccco4)no3)C2)o1 do in these assays?
PriA SSB inh: 3

Results for COc1ccc(-c2cc3c(=O)n(CC(=O)N4CCN(C)CC4)ncn3n2)cc1 ?
Anthrax LF inh2: -6; MazF activator: -13; PriA SSB inh: 101*; Bead autofluor: 4343; BoNT-F LC inh: -14; BoNT-A LC inh2: -1

Results for Cc1ccc(S(=O)(=O)NCCOc2ccc3nnc(-c4ccccc4Cl)n3n2)s1 ?
PriA SSB inh: -3

What do the screens show for `O=C(Nc1nc(C(=O)NCCc2ccc(Cl)cc2)cs1)c1ccccc1`?
PriA SSB inh: -12

Results for COC(=O)c1cn(C(=O)c2ccccc2F)nc1N ?
Anthrax LF inh2: 1; MazF activator: 3; PriA SSB inh: -17; Bead autofluor: 21604*; BoNT-F LC inh: 6; BoNT-A LC inh2: 4

What do the screens show for `CCC(=O)N(C)/C=C1\Sc2ccccc2C1=O`?
Anthrax LF inh2: 1; MazF activator: -14; PriA SSB inh: 1; Bead autofluor: 2550; BoNT-F LC inh: 2; BoNT-A LC inh2: 0

What do the screens show for `Cc1cc(C)c(C)c(S(=O)(=O)NCCC(=O)N2C3C=CCC2CC3)c1C` (configuration not stated)?
PriA SSB inh: -5

Results for Cn1c(SCC(=O)Nc2cccc(C(F)(F)F)c2)nnc1-c1cccn(C)c1=O ?
PriA SSB inh: -14

How did O=C(NCC1CCN(C(=O)c2cccnc2)CC1)Nc1ccccc1C(F)(F)F do in these assays?
PriA SSB inh: -1

How did COc1cccc2cc(-c3nnc(NC(=O)c4cccc(S(C)(=O)=O)c4)o3)oc12 do in these assays?
PriA SSB inh: 90*

Results for COc1cc(C(=O)N(Cc2cccnc2)Cc2cc3cc4c(cc3[nH]c2=O)OCCO4)cc(OC)c1OC ?
Anthrax LF inh2: 1; MazF activator: 1; PriA SSB inh: 3; Bead autofluor: 22318*; BoNT-F LC inh: 2; BoNT-A LC inh2: 2

How did CS(=O)(=O)N1CCCC[C@H]1C(=O)N(Cc1ccccc1)c1nc2c(F)cccc2s1 do in these assays?
PriA SSB inh: -1

Results for O=C(CCN1C(=O)/C(=C/c2cccc(Br)c2)SC1=S)NNC(=O)c1cccnc1 ?
Anthrax LF inh2: -3; MazF activator: -5; PriA SSB inh: -20; Bead autofluor: 16764*; BoNT-F LC inh: -4; BoNT-A LC inh2: -1

How did O=c1[nH]nc(Cc2ccc3ccccc3n2)c2ccccc12 do in these assays?
Anthrax LF inh2: 1; MazF activator: 74*; PriA SSB inh: -6; Bead autofluor: 3210; BoNT-F LC inh: -2; BoNT-A LC inh2: 0

Results for CCOC(=O)N1CCN(C(=O)CCCn2c(=S)[nH]c3ccc(Br)cc3c2=O)CC1 ?
Anthrax LF inh2: 0; MazF activator: 4; PriA SSB inh: -20; Bead autofluor: 20951*; BoNT-F LC inh: -3; BoNT-A LC inh2: inconclusive

What do the screens show for `CCn1ccnc1N1CCNCC1`?
PriA SSB inh: -16

What do the screens show for `C=CC(=O)Nc1ccc(N(C)c2ccnc(Nc3ccc(N4CCN(C)CC4)cc3)n2)cc1`?
Anthrax LF inh2: -16; MazF activator: 4; PriA SSB inh: 44*; Bead autofluor: 2818; BoNT-F LC inh: -58; BoNT-A LC inh2: 0

How did C/C(=N\O)C(C)(C)Nc1ccc(Br)cc1 do in these assays?
MazF activator: 53*

How did Cc1ccc(CNC(=O)c2cccc(-n3cnnn3)c2)cc1 do in these assays?
Anthrax LF inh2: 0; MazF activator: 4; PriA SSB inh: 1; Bead autofluor: 23751*; BoNT-F LC inh: 0; BoNT-A LC inh2: 0

Results for COc1cccc(OC)c1C(=O)Nc1ccc2c(c1)OCCO2 ?
Anthrax LF inh2: -1; MazF activator: 7; PriA SSB inh: -8; Bead autofluor: 25227*; BoNT-F LC inh: -5; BoNT-A LC inh2: -4

What do the screens show for `CCOc1ccc(-c2noc(Cn3cnc4c(nnn4Cc4ccc(F)cc4)c3=O)n2)cc1OC`?
PriA SSB inh: -10

What do the screens show for `Cc1ccc(Nc2nc(N)nc(-c3oc4ccccc4c3C)n2)cc1`?
Anthrax LF inh2: 0; MazF activator: -21; PriA SSB inh: 0; Bead autofluor: 4600; BoNT-F LC inh: -2; BoNT-A LC inh2: 0

How did Cc1cc(NC(=O)C(=O)NCc2ccc3c(c2)OCO3)no1 do in these assays?
PriA SSB inh: -4

How did CC(=O)/C(N=Nc1cc(C)ccc1O)=C(\C)O do in these assays?
Anthrax LF inh2: -5; MazF activator: 105*; Bead autofluor: 5043; BoNT-F LC inh: -5; BoNT-A LC inh2: -1

Results for O=[N+]([O-])c1ccc(O)c(C=Nc2cccc3ncccc23)c1 ?
Anthrax LF inh2: 0; MazF activator: 1; PriA SSB inh: 68*; Bead autofluor: 2043; BoNT-F LC inh: -5; BoNT-A LC inh2: 1

How did Cc1cccnc1NC1(C(F)(F)F)N=C(c2ccccc2)NC1=O (configuration not stated) do in these assays?
Anthrax LF inh2: -2; MazF activator: -2; PriA SSB inh: 9; Bead autofluor: 20365*; BoNT-F LC inh: -1; BoNT-A LC inh2: 1

How did c1ccc(Nc2ccc(N3CCNCC3)nn2)nc1 do in these assays?
PriA SSB inh: 56*

Results for C=C(C)Cn1c(SCC#N)nc2ccccc2c1=O ?
Anthrax LF inh2: 0; MazF activator: -1; PriA SSB inh: -4; Bead autofluor: 2379; BoNT-F LC inh: -11; BoNT-A LC inh2: 0
